Test results published in PubChem BioAssay (NCI).
About 83,000 compounds went through this panel and 20% of them were active in at least one assay; those are over-represented in the sample as a whole.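 Single-concentration screen, 48 h exposure, 96-well plates. Endpoint: percent growth. Below 10 = active.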 A number with no mark means an inactive call. Activity calls are given as the source filed them.

Tests used:
Test in all cases: NCI-60 one-dose screen, 48 h (100 = growth as untreated, 0 = no growth, -100 = all killed)
Details in all cases: 10 µM unless noted
SK-MEL-2 melanoma = system: SK-MEL-2 melanoma
EKVX NSCLC = system: EKVX NSCLC
SN12C renal = system: SN12C renal
UO-31 renal = system: UO-31 renal
TK-10 renal = system: TK-10 renal
ACHN renal = system: ACHN renal
CAKI-1 renal = system: CAKI-1 renal
A498 renal = system: A498 renal
CCRF-CEM leukemia = system: CCRF-CEM leukemia
MOLT-4 leukemia = system: MOLT-4 leukemia

| Compound | growth (SK-MEL-2 melanoma) | growth (EKVX NSCLC) | growth (SN12C renal) | growth (UO-31 renal) | growth (TK-10 renal) | growth (ACHN renal) | growth (CAKI-1 renal) | growth (A498 renal) | growth (CCRF-CEM leukemia) | growth (MOLT-4 leukemia) |
| --- | --- | --- | --- | --- | --- | --- | --- | --- | --- | --- |
| O=S(=O)(c1ccc(NCSc2nc3ccccc3s2)cc1)c1ccc(NCSc2nc3ccccc3s2)cc1 | 78.8% | 101% | 95.5% | 60.2% | 92.6% | 102% | 95.4% | 112% | 71.8% | 76.9% |
| COc1cc2ncnc(Nc3ccc(S(=O)(=O)Nc4cc(C)on4)cc3)c2cc1OCCCN1CCOCC1 | 101% | 93.4% | 104% | 88.1% | 95.3% | 106% | 98% | 104% | 104% | 101% |
| CCCCC1=C(Br)C(=O)c2ncccc2C1=O | 111% | 99.2% | 92.7% | 87.6% | 109% | 67.4% | 90% | 99.5% | 8.13% (active) | 5.83% (active) |
| C[C@@H]1N=C(c2ccc(Cl)cc2Cl)Nc2nc3ccccn3c2C1=O | 38.2% | 82.5% | 75.8% | 52.4% | 74.5% | 60.2% | 47.2% | 60.7% | 56.6% | 50.4% |
| Cc1nn(-c2ccccc2)c(Oc2ccccc2)c1/C=N/NC(=O)Cn1c(=O)sc2ccccc21 | 42.6% | 33.3% | 61.4% | 35% | 60.7% | 47.2% | 33.4% | 45.6% | 49.9% | 10.3% |
| O=c1ccc2nc(-c3ccccc3)nn(-c3ccccn3)c-2c1 | 96.8% | 109% | 93.1% | 20.5% | -83.4% (active) | -91.9% (active) | 77.4% | 88.2% | 1.08% (active) | -10.6% (active) |
| C=CCn1c(SCC(=O)Nc2ccc(C(=O)/C=C/c3cc(OC)c(OC)c(OC)c3)cc2)nnc1-c1cc(-c2ccc(S(N)(=O)=O)cc2)nc2ccccc12 | 100% | 100% | 90.3% | 77.1% | 141% | 93.8% | 72.2% | 97% | 29.5% | 59.7% |
| CNC(=O)c1cc(Oc2cccc3nc(NC(=O)Nc4ccc(F)cc4F)ccc23)ccn1 | 71% | -0.932% (active) | 10.6% | 10.4% | -37.7% (active) | 33.6% | 72.7% | 68.1% | 49.7% | 53.6% |
| Cc1nc2ccccc2c(/C=C/c2ccc(Cl)cc2)c1C(=O)/C=C/c1ccccc1 | -14.1% (active) | 31.5% | 20.6% | -38% (active) | 17.7% | 5.92% (active) | 4.04% (active) | 44% | 6.45% (active) | 5.35% (active) |
| CCN1C(=O)N(CC)C2C1NC(=S)N2/N=C/C=C/c1cccs1 (stereo not given) | 64.1% | 55.1% | 30.2% | 44.9% | 70.3% | 42.4% | 36.5% | 18.4% | 12.1% | 20.4% |
| O=C(Nc1ccc2c(c1)-c1ccccc1C2)C1CC(=O)N(c2ccc3c(c2)OCO3)C1 (stereo not given) | 89.2% [50 µM] | 78.1% [50 µM] | 73% [50 µM] | 97.7% [50 µM] | 60.6% [50 µM] | 64.5% [50 µM] | 61% [50 µM] | 26.1% [50 µM] | 100% [50 µM] | 99.7% [50 µM] |
| COc1cc(OCc2cccc(-c3ccccc3)c2C)cc(OC)c1CN1CCCCC1C(=O)NCCOCCOCCN (stereo not given) | 98.4% | 85.5% | 87.6% | 79.1% | 125% | 98.7% | 92.4% | 72.9% | 1% (active) | 38.4% |
| COc1c(O[C@@H]2OC(CO)[C@H](O)[C@H](O)C2O)cc2oc3cc(O)c(CC=C(C)C)c(O)c3c(=O)c2c1CC=C(C)C (stereo not given in full) | 97.3% | 93.5% | 84.4% | 90.8% | 110% | 96.5% | 103% | 83.8% | 92.9% | 62.2% |
| COc1ccc(/C=C2/CCc3cc4ccc(OC)cc4[o+]c32)c(O)c1 | 85.6% | 75.7% | 13.6% | -28.7% (active) | 135% | 34.3% | 81% | 94.9% | 9.94% (active) | 0.523% (active) |
| CNC1=C(Br)C(=O)c2c(C(=O)OC)c(C)nc(C)c2C1=O | 52.1% | 79.3% | 45.4% | 77.4% | 132% | 72% | 68.2% | 93.1% | 77.3% | 79.8% |
| CCOc1ccc(-c2cc(C3(S(=O)(=O)c4ccc(C)cc4)CC=CC3)on2)cc1 | 90.3% | 68.8% | 87% | 81.4% | 94.1% | 86.8% | 83.2% | 72.1% | 76.6% | 76.8% |
| Cc1cccc(C)c1NC(=O)Nc1ccccc1 | 29% | 121% | 88.6% | 80.7% | 96.7% | 4.67% (active) | 54.3% | 109% | 83.1% | 81.7% |
| CC(=O)c1c(/C=C/c2ccc(C)cc2)c2ccccc2[nH]c1=O | 107% | 95.1% | 83.2% | 49.6% | 106% | 91% | 67.6% | 81.2% | 105% | 87.1% |
| COc1ccc2c(c1)c(-c1nc(-c3cn(C)c4ccncc34)cs1)cn2C | 112% | -36.7% (active) | 94.2% | 71.2% | 79.7% | 95% | 75.6% | 90.9% | -27.9% (active) | -31.1% (active) |
| Fc1ccc(/C=C/c2cc(/C=C/c3ccc(F)cc3)n(-c3cc(F)cc(F)c3)n2)cc1 | 90.8% | 92.3% | 102% | 82.8% | 82.5% | 99% | 90.6% | 95.6% | 3.7% (active) | 103% |
| COC(=O)[C@H]1Cc2c([nH]c3ccccc23)[C@H](c2ccc3c(c2)OCO3)N1 | 113% | 95.5% | 100% | 80.2% | 96% | 98.4% | 82.3% | 97.5% | 96.4% | 100% |
| Cc1ccc(Nc2nc(N)nc(N)c2N=O)cc1Cl | 85.8% | 81.5% | 90% | 56.5% | 96.2% | 72.2% | 82.2% | 119% | 89.8% | 68.7% |
| O=C(Nc1ncc(Cc2ccc(Cl)cc2)s1)c1ccc2c(c1)OCCO2 | 41% | 35.7% | 30.8% | 50.2% | 49.5% | 29.8% | 28.7% | -2.66% (active) | 15.4% | 6.99% (active) |
| COc1ccc(C(=O)C2OC3=C(C(=O)CC(C)(C)C3)C2c2cccc(Oc3ccccc3)c2)cc1 (stereo not given) | 93.4% | 85% | 89.5% | 74% | 91.5% | 91.8% | 81.7% | 62.9% | 84% | 83.4% |
| CN(C)CCCN(CCC1CCCCC1)CCC1CCCCC1 | 61.4% | 73.2% | 80.4% | 42% | 85.2% | 65.8% | 52.9% | 58.8% | 21.4% | 15.9% |
| CC(CN)[C@@H]1CC[C@]2(CO)CC[C@]3(C)[C@H](CC[C@@H]4[C@@]5(C)CCC(NCCO)C(C)(C)[C@@H]5CC[C@]43C)[C@@H]12 (stereo not given in full) | 94.4% | 73% | 80.1% | 69.7% | 93.4% | 95% | 59.9% | 87.2% | 6.44% (active) | 18.3% |
| CCCCCC(C)(O)C(C(=O)O)c1ccccc1 (stereo not given) | 108% | 104% | 97.8% | 94.5% | 104% | 96.1% | 100% | 90.3% | 105% | 112% |
